In ChEMBL document CHEMBL1961873, “Compounds: GSK PKIS; Assays: Nanosyn kinase panel” (2012):

What was measured:
[1] = target: Ribosomal protein S6 kinase alpha-6 (Homo sapiens) (UniProt Q9UK32); conditions: at 1 µM;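 further: each value is a mean inhibition of RSK4 from a GSK PKIS panel screen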
[2] = target: T1, Serine/threonine-protein kinase Sgk1 (Homo sapiens) (UniProt O00141); conditions: at 0.1 µM
T1 sequence (whole entry): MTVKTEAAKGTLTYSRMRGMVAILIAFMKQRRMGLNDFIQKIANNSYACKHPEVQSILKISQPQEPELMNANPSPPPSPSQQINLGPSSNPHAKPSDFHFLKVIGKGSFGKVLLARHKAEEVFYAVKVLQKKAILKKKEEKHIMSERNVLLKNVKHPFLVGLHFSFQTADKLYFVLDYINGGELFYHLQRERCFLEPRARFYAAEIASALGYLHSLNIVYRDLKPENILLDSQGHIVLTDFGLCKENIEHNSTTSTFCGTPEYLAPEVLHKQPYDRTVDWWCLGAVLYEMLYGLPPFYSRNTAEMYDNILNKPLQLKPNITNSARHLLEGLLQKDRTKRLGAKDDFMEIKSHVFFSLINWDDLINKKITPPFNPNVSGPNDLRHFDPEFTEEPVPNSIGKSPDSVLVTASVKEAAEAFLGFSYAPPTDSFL

[3] = target: T1, Serine/threonine-protein kinase Sgk1 (Homo sapiens); conditions: at 1 µM
[4] = target: T2, Serine/threonine-protein kinase Sgk2 (Homo sapiens) (UniProt Q9HBY8); conditions: at 0.1 µM
T2 sequence (whole entry): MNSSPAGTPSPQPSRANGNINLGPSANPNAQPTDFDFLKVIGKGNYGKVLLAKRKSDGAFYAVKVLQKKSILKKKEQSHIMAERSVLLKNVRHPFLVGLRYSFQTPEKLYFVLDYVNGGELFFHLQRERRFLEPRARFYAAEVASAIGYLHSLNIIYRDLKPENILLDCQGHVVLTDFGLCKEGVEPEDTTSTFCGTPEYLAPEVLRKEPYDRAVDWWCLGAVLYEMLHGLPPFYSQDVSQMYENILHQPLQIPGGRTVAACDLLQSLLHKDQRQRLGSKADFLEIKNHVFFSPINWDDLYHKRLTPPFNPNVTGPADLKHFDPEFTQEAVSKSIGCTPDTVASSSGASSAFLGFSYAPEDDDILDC

[5] = target: T2, Serine/threonine-protein kinase Sgk2 (Homo sapiens); conditions: at 1 µM
[6] = target: T3, Serine/threonine-protein kinase Sgk3 (Homo sapiens) (UniProt Q96BR1); conditions: at 0.1 µM
T3 sequence (whole entry): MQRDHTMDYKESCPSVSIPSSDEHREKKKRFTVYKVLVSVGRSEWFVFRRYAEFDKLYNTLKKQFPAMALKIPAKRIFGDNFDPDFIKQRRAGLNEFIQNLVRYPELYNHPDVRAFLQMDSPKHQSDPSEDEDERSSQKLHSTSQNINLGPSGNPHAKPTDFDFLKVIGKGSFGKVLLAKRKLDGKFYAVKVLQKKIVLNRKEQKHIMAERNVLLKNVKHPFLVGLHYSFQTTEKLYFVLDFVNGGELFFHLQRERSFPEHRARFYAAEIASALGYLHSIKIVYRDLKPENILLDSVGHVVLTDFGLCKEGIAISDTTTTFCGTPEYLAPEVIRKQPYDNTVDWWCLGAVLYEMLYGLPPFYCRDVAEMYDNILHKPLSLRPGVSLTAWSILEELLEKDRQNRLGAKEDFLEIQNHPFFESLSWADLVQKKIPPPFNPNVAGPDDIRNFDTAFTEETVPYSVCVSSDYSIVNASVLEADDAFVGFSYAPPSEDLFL

[7] = target: T3, Serine/threonine-protein kinase Sgk3 (Homo sapiens); conditions: at 1 µM
[8] = target: 5'-AMP-activated protein kinase catalytic subunit alpha-1 (Homo sapiens) (UniProt Q13131); conditions: at 0.1 µM
[9] = target: 5'-AMP-activated protein kinase catalytic subunit alpha-1 (Homo sapiens) (UniProt Q13131); conditions: at 1 µM
[10] = target: 5'-AMP-activated protein kinase catalytic subunit alpha-2 (Homo sapiens) (UniProt P54646); conditions: at 0.1 µM
[11] = target: 5'-AMP-activated protein kinase catalytic subunit alpha-2 (Homo sapiens) (UniProt P54646); conditions: at 1 µM
[12] = target: T4, NUAK family SNF1-like kinase 1 (Homo sapiens) (UniProt O60285); conditions: at 0.1 µM
T4 sequence (whole entry): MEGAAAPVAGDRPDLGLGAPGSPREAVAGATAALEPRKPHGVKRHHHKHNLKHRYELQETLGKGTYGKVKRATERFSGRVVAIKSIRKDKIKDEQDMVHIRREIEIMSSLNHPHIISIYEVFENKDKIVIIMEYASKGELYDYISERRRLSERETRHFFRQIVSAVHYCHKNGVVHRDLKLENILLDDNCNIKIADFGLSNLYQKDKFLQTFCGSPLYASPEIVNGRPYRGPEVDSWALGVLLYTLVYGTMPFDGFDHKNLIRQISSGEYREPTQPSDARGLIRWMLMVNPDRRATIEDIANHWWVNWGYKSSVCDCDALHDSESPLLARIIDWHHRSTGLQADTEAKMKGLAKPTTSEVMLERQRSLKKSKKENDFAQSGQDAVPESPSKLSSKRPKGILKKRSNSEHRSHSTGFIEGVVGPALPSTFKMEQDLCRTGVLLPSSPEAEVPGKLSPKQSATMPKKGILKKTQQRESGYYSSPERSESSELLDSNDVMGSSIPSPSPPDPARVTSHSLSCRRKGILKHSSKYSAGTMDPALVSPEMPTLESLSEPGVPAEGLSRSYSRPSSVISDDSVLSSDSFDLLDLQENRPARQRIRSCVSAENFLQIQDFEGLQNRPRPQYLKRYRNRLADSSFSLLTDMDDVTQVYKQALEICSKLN

[13] = target: T4, NUAK family SNF1-like kinase 1 (Homo sapiens); conditions: at 1 µM
[14] = target: T5, Serine/threonine-protein kinase BRSK1 (Homo sapiens) (UniProt Q8TDC3); conditions: at 0.1 µM
T5 sequence (whole entry): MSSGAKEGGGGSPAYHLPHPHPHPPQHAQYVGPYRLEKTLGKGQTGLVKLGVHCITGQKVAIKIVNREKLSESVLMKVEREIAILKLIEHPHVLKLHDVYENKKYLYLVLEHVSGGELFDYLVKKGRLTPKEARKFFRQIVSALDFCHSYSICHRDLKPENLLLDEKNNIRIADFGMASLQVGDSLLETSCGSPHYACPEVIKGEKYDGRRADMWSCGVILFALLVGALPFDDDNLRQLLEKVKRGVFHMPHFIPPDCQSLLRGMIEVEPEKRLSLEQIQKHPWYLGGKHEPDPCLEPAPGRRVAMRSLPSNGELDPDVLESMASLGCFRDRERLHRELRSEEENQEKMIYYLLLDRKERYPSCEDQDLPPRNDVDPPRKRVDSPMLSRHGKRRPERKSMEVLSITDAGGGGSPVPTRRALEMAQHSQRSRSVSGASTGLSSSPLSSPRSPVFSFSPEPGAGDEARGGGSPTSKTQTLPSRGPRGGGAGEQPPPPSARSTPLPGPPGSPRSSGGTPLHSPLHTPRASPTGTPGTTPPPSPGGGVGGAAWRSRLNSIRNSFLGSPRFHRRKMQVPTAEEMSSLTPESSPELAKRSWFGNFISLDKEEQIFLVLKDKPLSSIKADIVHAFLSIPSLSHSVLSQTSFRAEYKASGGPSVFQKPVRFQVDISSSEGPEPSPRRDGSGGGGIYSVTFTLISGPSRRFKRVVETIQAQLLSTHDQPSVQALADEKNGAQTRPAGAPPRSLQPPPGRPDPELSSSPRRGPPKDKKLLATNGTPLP

[15] = target: T5, Serine/threonine-protein kinase BRSK1 (Homo sapiens); conditions: at 1 µM
[16] = target: T6, Serine/threonine-protein kinase BRSK2 (Homo sapiens) (UniProt Q8IWQ3); conditions: at 0.1 µM
T6 sequence (whole entry): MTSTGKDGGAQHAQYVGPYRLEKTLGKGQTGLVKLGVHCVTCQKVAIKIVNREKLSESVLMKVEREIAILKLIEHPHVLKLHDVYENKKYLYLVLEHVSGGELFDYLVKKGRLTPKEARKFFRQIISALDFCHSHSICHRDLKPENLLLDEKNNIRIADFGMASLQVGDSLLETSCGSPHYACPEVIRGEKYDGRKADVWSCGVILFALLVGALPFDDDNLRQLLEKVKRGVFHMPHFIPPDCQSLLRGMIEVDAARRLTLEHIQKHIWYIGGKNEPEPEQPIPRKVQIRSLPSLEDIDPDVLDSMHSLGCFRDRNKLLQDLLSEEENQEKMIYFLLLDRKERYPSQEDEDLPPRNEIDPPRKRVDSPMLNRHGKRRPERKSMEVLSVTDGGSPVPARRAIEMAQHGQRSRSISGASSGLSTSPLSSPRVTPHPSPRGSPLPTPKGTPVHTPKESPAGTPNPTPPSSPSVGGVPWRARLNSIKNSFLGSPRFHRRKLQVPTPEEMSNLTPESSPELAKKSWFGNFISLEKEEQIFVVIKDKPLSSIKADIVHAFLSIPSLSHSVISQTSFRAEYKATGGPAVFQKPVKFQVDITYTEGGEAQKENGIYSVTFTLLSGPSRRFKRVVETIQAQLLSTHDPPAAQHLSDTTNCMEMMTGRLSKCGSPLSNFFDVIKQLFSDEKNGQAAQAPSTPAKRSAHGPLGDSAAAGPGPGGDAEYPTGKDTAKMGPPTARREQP

[17] = target: T6, Serine/threonine-protein kinase BRSK2 (Homo sapiens); conditions: at 1 µM
[18] = target: Calcium/calmodulin-dependent protein kinase type 1D (Homo sapiens) (UniProt Q8IU85); conditions: at 0.1 µM
[19] = target: Calcium/calmodulin-dependent protein kinase type 1D (Homo sapiens) (UniProt Q8IU85); conditions: at 1 µM
[20] = target: Calcium/calmodulin-dependent protein kinase type II subunit alpha (Homo sapiens) (UniProt Q9UQM7); conditions: at 0.1 µM;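 further: reported values are averages (mean inhibition of CAMK2A)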
Chain of Calcium/calmodulin-dependent protein kinase type II subunit alpha (Homo sapiens) (Q9UQM7 whole entry): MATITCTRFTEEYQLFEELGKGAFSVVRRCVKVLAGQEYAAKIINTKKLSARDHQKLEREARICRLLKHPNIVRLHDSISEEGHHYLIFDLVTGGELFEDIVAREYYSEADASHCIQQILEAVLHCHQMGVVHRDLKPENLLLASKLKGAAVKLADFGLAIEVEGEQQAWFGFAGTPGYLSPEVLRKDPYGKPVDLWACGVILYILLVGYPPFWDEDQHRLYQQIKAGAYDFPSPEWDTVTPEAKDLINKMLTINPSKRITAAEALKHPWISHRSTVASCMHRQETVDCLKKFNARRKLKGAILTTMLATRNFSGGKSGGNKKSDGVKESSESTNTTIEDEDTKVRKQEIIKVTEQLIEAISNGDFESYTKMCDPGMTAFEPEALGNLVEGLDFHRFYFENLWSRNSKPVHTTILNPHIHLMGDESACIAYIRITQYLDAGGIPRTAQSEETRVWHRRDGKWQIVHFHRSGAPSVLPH

Chain of 5'-AMP-activated protein kinase catalytic subunit alpha-2 (Homo sapiens) (P54646 whole entry, looked up): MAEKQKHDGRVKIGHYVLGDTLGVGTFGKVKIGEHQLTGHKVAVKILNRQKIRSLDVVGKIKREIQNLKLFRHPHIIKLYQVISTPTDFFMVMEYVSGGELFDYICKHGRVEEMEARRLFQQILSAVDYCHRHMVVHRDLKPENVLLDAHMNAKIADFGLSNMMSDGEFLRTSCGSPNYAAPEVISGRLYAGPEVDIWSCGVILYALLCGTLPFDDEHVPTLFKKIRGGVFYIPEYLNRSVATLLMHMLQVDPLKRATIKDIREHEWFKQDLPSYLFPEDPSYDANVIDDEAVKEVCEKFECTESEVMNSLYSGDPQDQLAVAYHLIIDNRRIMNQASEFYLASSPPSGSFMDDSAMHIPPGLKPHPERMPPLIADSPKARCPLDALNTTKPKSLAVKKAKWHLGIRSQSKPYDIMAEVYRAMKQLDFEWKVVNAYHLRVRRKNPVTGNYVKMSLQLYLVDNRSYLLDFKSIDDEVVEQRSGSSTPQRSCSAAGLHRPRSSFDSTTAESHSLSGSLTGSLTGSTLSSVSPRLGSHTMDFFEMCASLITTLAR
Chain of Ribosomal protein S6 kinase alpha-6 (Homo sapiens) (Q9UK32 whole entry): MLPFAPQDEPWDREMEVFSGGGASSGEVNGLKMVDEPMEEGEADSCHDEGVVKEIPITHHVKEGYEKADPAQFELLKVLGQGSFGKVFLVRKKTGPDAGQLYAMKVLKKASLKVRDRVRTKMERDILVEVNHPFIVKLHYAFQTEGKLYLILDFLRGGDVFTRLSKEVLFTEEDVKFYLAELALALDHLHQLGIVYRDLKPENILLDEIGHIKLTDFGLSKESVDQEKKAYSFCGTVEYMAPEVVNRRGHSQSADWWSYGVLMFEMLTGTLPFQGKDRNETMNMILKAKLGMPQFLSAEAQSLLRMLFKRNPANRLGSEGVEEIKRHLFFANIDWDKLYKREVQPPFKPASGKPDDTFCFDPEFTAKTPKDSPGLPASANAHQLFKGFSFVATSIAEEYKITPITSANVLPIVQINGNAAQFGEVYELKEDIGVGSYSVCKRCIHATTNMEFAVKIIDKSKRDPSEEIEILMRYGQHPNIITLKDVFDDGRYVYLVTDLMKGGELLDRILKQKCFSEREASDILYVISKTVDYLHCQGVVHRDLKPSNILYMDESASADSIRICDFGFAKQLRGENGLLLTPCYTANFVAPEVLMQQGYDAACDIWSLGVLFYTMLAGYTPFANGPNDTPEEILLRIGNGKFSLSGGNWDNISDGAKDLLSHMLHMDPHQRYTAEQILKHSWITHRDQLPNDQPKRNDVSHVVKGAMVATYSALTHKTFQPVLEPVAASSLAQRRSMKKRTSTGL
Chain of Calcium/calmodulin-dependent protein kinase type 1D (Homo sapiens) (Q8IU85 whole entry, looked up): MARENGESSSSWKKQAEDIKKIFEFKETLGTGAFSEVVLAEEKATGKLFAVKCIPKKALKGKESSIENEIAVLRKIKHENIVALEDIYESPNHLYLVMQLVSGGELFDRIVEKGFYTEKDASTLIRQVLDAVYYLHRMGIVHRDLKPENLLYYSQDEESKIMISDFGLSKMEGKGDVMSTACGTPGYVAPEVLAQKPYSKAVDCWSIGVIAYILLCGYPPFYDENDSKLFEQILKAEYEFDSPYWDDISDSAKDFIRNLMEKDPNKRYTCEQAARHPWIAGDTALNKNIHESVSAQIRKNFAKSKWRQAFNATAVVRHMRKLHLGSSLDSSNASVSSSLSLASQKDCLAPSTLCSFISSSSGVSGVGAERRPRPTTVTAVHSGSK
Chain of 5'-AMP-activated protein kinase catalytic subunit alpha-1 (Homo sapiens) (Q13131 whole entry, looked up): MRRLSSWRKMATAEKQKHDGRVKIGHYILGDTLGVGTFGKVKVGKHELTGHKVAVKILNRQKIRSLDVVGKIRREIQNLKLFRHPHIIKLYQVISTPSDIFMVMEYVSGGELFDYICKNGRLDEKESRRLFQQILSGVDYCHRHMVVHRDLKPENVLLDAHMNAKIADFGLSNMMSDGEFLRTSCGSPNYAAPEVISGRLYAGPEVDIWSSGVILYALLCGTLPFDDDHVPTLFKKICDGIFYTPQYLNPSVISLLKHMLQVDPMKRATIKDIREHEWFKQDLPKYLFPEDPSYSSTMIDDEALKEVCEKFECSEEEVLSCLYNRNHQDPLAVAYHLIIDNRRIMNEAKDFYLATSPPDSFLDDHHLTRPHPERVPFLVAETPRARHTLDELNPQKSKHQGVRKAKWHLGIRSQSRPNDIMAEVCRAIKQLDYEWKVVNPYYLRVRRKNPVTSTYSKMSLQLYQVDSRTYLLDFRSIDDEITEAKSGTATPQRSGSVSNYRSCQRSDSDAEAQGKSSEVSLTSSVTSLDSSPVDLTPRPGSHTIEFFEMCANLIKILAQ

| Structure (SMILES) | inhibition [1] | inhibition [2] | inhibition [3] | inhibition [4] | inhibition [5] | inhibition [6] | inhibition [7] | inhibition [8] | inhibition [9] | inhibition [10] | inhibition [11] | inhibition [12] | inhibition [13] | inhibition [14] | inhibition [15] | inhibition [16] | inhibition [17] | inhibition [18] | inhibition [19] | inhibition [20] |
| --- | --- | --- | --- | --- | --- | --- | --- | --- | --- | --- | --- | --- | --- | --- | --- | --- | --- | --- | --- | --- |
| CCc1nccc2c1nc(-c1nonc1N)n2CC | 0.92% | 0.21% | 3.23% | 0.23% | 9.51% | 2.62% | 7.73% | 1% | -1.23% | -1.43% | 2% | 2.71% | 4.47% | 0.98% | 4.27% | 2.16% | 4.53% | 1.07% | 1.8% | 0.2% |
| COc1ccc2cc(-c3c(-c4ccncc4)nc(-c4ccc(S(C)(=O)=O)cc4C)n3C)ccc2c1 | 2.04% | 3.01% | 4.51% | 5.05% | 4.24% | 2.89% | 4.29% | 3.65% | 2.77% | 4.21% | 3.5% | -2.12% | 4.31% | 1.72% | 1.23% | 1.12% | 3.04% | 1.08% | 1.85% | 2.82% |
| CCS(=O)(=O)c1ccc(OC)c(Nc2ncc(-c3ccccc3Cl)o2)c1 | 3.92% | -0.42% | 2.5% | -1.58% | -2.15% | -0.26% | -1.36% | 1.54% | 0.82% | -1.8% | 2.95% | 2.27% | 1.46% | -1% | -0.58% | 0.64% | -1.12% | 0.68% | 1.43% | 2.2% |
| O=C(NCC1CC1)c1ccc(-c2cccc(C(=O)NC3CC3)c2)cc1 | 0.61% | 0.99% | 0.82% | 0.58% | 3.1% | 1.28% | 1.29% | 2.2% | 3.29% | 0.26% | 1.74% | 1.06% | 4.26% | 1.95% | 0.89% | 1.44% | -1.6% | 0.99% | 2.29% | 2.2% |
| O=C1Nc2ccc(I)cc2C1=Cc1cc(Br)c(O)c(Br)c1 | 3.84% | 0.41% | 2.04% | 1.05% | 0.89% | 3.3% | 1.73% | 1.53% | 3.41% | 6.97% | 3.18% | -1.04% | 3.51% | 3.87% | 0.15% | 0.3% | 2.23% | 1.27% | 2.96% | 4.96% |
| CNC(=O)c1cncc(/C=C/c2c(C)cccc2C)c1 | 0.69% | 0.67% | 2.02% | 5.07% | -3.14% | -1.1% | 0.16% | -0.07% | 0.48% | -4.03% | 0.33% | 2.16% | 2.93% | 1.29% | 5.17% | 0.83% | 5.16% | 1.13% | 0.73% | 2.12% |
| COC(=O)Nc1nc2ccc(Sc3ccc(NC(=O)Nc4cc(C(F)(F)F)ccc4F)cc3)cc2[nH]1 | 0.24% | 0.54% | 4.52% | 0.41% | 0.74% | -0.29% | 0.03% | 0.86% | 0.23% | -4.11% | 1.29% | 3.62% | -4.85% | -1.14% | 0.16% | -0.46% | 1.01% | 0.9% | 0.37% | 3% |
